Compound activity deposited in PubChem BioAssay by National Center for Advancing Translational Sciences (NCATS).
Most compounds without a hit are left out; they make up all but 19% or so of the library.
HT1080-NT tox = qHTS for induction of synthetic lethality in tumor cells producing 2HG: qHTS for the HT-1080-NT fibrosarcoma cell line; 360,000 tested, 1.6% active; AID 686970, 2013; Potency, µM (series often up to 46.1 µM), without a hit: at the top dose activity, negative = less viability, most hits filed as cytotoxic; HT-1080-NT fibrosarcoma viability, CellTiter-Glo ATP luminescence, 48 h;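 also: NT is the 2HG producing partner of a matched IDH1 knockdown line; potency is read from the fitted curve at half-maximal effect; 0% = DMSO-treated cells and -100% = media-only wells without cells; nearly all actives have a fitted effect of over 55% in size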
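Toxicity toward the 2HG-producing NT line was scored as %Activity, normalised to DMSO and no-cell wells, from CellTiter-Glo luminescence after 48 hours' treatment.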
DT40 TDP1 CPT = qHTS for Inhibitors of human tyrosyl-DNA phosphodiesterase 1 (TDP1): qHTS in cells in presence of CPT; 420,000 tested, 12% active; Potency, µM (titrated, usually from 46.2 µM), for inactives: at the top dose activity change, negative = growth inhibition, actives largely listed as inhibitors; chicken DT40 Tdp1-/-;hTDP1 cells + 20 nM CPT, ATP luminescence, 48 h; also: potency is read from the fitted curve at half-maximal effect; nearly all actives have a fitted effect of over 55% in size
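Cell growth measured by CellTiter-Glo luminescence after a minimum 48 h, 37 C compound exposure with 20 nM CPT in Tdp1-knockout DT40 cells stably expressing hTDP1, seeded 400/well; qHTS titration format.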
HT1080 IDH1KD tx = qHTS for induction of synthetic lethality in tumor cells producing 2HG: qHTS for the HT-1080-IDH1KD cell line; HT-1080 IDH1 knockdown viability, ATP luminescence, 48 h; Potency, µM (highest dose often 46.1 µM), without a hit: at the top dose activity, negative = toxicity, usual class: cytotoxic; 360,000 tested, 2% active;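 also: potency is read from the fitted curve at half-maximal effect; 0% = DMSO wells and -100% = cell-free medium wells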
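Cytotoxicity counter-line: IDH1KD HT-1080, 48 h, CellTiter-Glo. Curves classed by r2, magnitude and activity.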
IL-1B inflam inh = qHTS for Inhibitors of Inflammasome Signaling: IL-1-beta AlphaLISA Primary Screen; THP-1 LPS/ATP IL-1B secretion, AlphaLISA, 16 h; hits give low values; activity change, % at 57.5 µM; 360,000 tested, 4.7% active; AID 743279, 2014; in the data active = activity change below about -50%; inconclusive = mostly about -30% to -49%
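THP-1 cells pretreated 1 hr with compounds (up to 57.5 uM final), then stimulated with LPS (250 ng/mL final) plus ATP (1.25 mM final); secreted IL-1B measured by AlphaLISA after 16 hr, decreased signal indicating inhibition.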
TDP1 cell noCPT = qHTS for Inhibitors of human tyrosyl-DNA phosphodiesterase 1 (TDP1): qHTS in cells in absence of CPT; Potency, µM (top dose mostly 46.2 µM), without a hit: top-dose activity change, negative = growth inhibition, usual class: inhibitors; AID 686978, 2013; DT40 Tdp1-/- hTDP1 cells, no CPT, ATP luminescence, 48 h; 420,000 tested, 15% active; also: potency is read from the fitted curve at half-maximal effect; nearly all actives have a fitted effect of over 55% in size
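Compound effects on proliferation are scored in DT40 Tdp1-/-;hTDP1 cells in the absence of CPT. ATP levels (CellTiter-Glo luminescence) are recorded after a ≥48 hr, 37 °C incubation.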
* hit, by the source's call; ? = inconclusive; . = no result shown; [ ] = another dose, or the depositor's remark. Unless noted, calls follow the shape of the dose curve; as a rule, active = well fitted curve in the direction sought with a large enough effect; inconclusive = small, poorly fitted or top-dose-only effect, or another doubt; inactive = no such curve, though single readings can be large; an effect the other way counts as inactive or inconclusive. Unless noted, % is scaled to controls: 0 for no effect and ±100 for the full control effect.

SMILES	HT1080-NT tox	DT40 TDP1 CPT	HT1080 IDH1KD tx	IL-1B inflam inh	TDP1 cell noCPT
CCc1nc2c(OCc3ccccc3C)cccn2c1N(C)C(=O)c1ccc(C)cc1	-21%	18µM*	-7%	-6	16µM*
CCCC(=O)Nc1ccc(-c2csc(N/N=C\c3ccncc3)n2)cc1	?	10µM*	?	?	8.2µM*
O=C(NCC(c1cccnc1)N1CCc2ccccc2C1)c1ccc(F)c(F)c1 (stereo unspecified)	.	8.2µM*	.	.	7.3µM*
O=C(Nc1ccc(NC(=O)c2ccc(Cl)cc2Cl)cc1)c1ccc2c(c1)OCO2	18%	-16%	25%	2	-11%
CCCCn1nc(NC(=O)c2cccs2)c2cc3cc(OC)ccc3nc21	?	18µM*	?	4	23µM*
CCC(C)NC(=O)c1cc(Sc2cccc(Cl)c2)nc2ccccc12 (stereo unspecified)	.	16µM*	.	.	15µM*
O=C(COc1ccc(Cl)cc1Cl)NC(=S)N1CCCc2ccccc21	?	?	?	-12	21µM*
CCCNC(=O)c1cc(C2CCCCN2C(=O)c2ccc(C(C)C)cc2)on1 (stereo unspecified)	-3%	21µM*	14%	-9	10µM*
COc1ccc(S(=O)(=O)Nc2ccc(C)cc2)cc1OC	6%	-7%	0%	18	-13%
CCc1ccc(NC(=O)CCC(=O)N2CCSc3ccccc32)cc1	6%	21µM*	3%	14	?
O=C(/C=C/c1ccc(F)cc1)NCC1Cc2cccc(-c3ncccn3)c2O1 (stereo unspecified)	.	?	.	.	18µM*
CCCCN(CCCC)c1nc2ccccc2nc1C(C#N)C(=O)NCCCOC (stereo unspecified)	3%	?	-2%	-1	?
Cc1ccc(SCCCCN2CCNCC2)cc1	-20%	21µM*	-17%	-1	?
Cc1csc2nc(CN3CCN(CC(=O)N(C)C)CC3)cc(=O)n12	3%	20%	8%	17	-16%
O=C(Nc1nc(-c2cccs2)c(-c2cccs2)s1)C1CCCC1	-1%	16µM*	-18%	0	15µM*
Cc1ccc(C(=O)Nc2ccc3c(c2)nc(CCNC(=O)c2ccco2)n3C)cc1	3%	3%	1%	20	-12%
O=S(=O)(c1cccc2nsnc12)N1CCNCC1	11%	1%	8%	17	-6%
COc1cccc(CNC(=O)N2CCN(S(=O)(=O)c3ccc(Cl)cc3)CC2)c1	-6%	?	-2%	-22	?
COc1cc(C)ccc1N(CCCN1C(=O)c2cccc3cccc(c23)C1=O)C(=O)c1cccs1	10%	9.2µM*	7%	-7	9.2µM*
O=C(N1CCCCC1)C1(S(=O)(=O)c2ccccc2)CC=CC1	15%	21µM*	18%	16	8.2µM*
Cn1c(-c2cccs2)[n+](C)c2ccccc21	-3%	?	?	7	18µM*
O=C(Nc1nnc([C@H]2C[C@H](O)[C@@H](CO)O2)s1)Nc1ccc(F)cc1F	7%	12%	16%	-2	9%
COc1cccc(CNC(=O)CCNS(=O)(=O)c2ccc(Br)s2)c1	-1%	?	17%	20	?
Cc1cccc(C)c1Nc1nn2c(=O)c3cc4c(cc3nc2s1)OCO4	.	-7%	.	.	?
O=C(COC(=O)c1n[nH]c2ccccc12)Nc1ccc(S(=O)(=O)N2CCCC2)cc1	-22%	23µM*	-25%	-4	21µM*
COc1ccc2oc(=O)c(C(=O)OCc3ccccc3)cc2c1	2%	2%	2%	-8	0%
CCN1/C(=C2\SC(=S)N(Cc3ccccc3)C2=O)Sc2ccccc21	11%	-23%	12%	-3	?
